Data as given in the supplement of paper PMC3334620.
In all, about 33,000 sequences were measured (“E-score (-0.5 to 0.5)”: median about -0.035, highest 2% from about 0.35 on). Many of the other results were omitted from the sample, so the highest values are more common in it than they were.

What follows are sequences tested against T1, Pdr3 (UniProt P33200) (assay: PBM E-score (8-mer binding enrichment) (E-score (-0.5 to 0.5)); higher = stronger / more preferred TF binding). Conditions: protein concentration: 200 nM; construct: GST-full length.
T1 sequence: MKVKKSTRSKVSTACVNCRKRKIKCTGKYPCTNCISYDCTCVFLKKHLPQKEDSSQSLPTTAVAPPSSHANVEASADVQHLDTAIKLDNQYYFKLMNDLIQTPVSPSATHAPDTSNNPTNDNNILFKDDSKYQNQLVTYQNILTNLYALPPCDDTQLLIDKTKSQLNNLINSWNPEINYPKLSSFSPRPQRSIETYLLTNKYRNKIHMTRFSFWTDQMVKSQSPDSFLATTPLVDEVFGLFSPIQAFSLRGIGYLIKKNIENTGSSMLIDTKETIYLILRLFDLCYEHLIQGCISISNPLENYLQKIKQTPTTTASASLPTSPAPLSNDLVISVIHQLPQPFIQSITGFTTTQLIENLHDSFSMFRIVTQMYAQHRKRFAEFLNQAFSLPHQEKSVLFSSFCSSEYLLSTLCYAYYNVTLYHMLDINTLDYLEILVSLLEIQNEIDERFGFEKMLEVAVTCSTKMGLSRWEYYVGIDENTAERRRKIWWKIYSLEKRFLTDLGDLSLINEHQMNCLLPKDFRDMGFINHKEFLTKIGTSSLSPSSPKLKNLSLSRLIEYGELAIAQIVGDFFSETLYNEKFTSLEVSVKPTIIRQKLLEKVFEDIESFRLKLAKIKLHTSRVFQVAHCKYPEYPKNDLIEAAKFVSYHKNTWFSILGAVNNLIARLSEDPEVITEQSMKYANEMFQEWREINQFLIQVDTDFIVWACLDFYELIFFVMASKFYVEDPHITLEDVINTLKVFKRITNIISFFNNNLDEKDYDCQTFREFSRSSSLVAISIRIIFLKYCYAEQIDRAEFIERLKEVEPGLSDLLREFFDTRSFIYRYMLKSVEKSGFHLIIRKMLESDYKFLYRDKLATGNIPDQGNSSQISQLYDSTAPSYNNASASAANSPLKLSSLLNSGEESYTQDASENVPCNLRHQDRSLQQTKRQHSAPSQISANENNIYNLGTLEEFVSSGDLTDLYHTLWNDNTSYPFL
Outline: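 For each ungapped eight-base word taken together with its reverse complement, the Universal PBM Analysis Suite assigned an E-score. Binding data came from GST-tagged yeast transcription factors, applied at about 100-200 nM, on universal all-10-mer Agilent arrays made double-stranded by primer extension. Fluorescent anti-GST marked bound protein, and scans were normalised with masliner.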

Row | Sequence | PBM E-score
1 | AATCGGAA | 0.445
2 | CACTAGCG | -0.0368
3 | TCCGGGCA | 0.346
4 | CCGCGGTC | 0.432
5 | ACTTCCTG | -0.121
6 | ACAGTTCC | 0.387
7 | TCCCGGAA | 0.463
8 | CGCGGGTA | 0.363
9 | AATGCCGT | 0.36
10 | CCCGGGGA | 0.414
11 | CGCTGGAC | -0.075
12 | GGTATTCA | 0.0285
13 | ACAGTTCT | 0.082
14 | CCCCGACA | 0.0765
15 | GACCTATA | 0.0796
16 | CTGAATGC | -0.0711
17 | CCACCCGA | 0.216
18 | CGTTCCTC | 0.194
19 | TTCCGCAA | 0.404
20 | CCCCCGCG | 0.349
21 | CCTGTAGC | -0.282
22 | GCTCGGTA | 0.123
23 | GACGGATA | 0.251
24 | AGAGTAAC | 0.0157
25 | CCCGGCAG | 0.303

Row | Sequence | PBM E-score
26 | CGGATCAG | 0.334
27 | ATCCCAGA | -0.204
28 | GCGGAGTA | 0.245
29 | CGTCGGAG | 0.178
30 | CGCCGGAG | 0.299
31 | CCATGGAA | 0.156
32 | GACCGGAC | 0.28
33 | GATCCACC | -0.0343
34 | ACGTCTAT | -0.168
35 | ATCCTGGC | -0.0357
36 | GACCCGGA | 0.369
37 | GGGAAAGA | 0.0836
38 | AACGCGGT | 0.1
39 | CCGCTCCG | 0.378
40 | AACTGCGC | -0.146
41 | GCTGGTAC | 0.029
42 | CACCGGGA | 0.272
43 | ATGTCGAC | 0.0706
44 | ATGTTCCC | 0.153
45 | CCATACCC | 0.0565
46 | CCGGGCCA | 0.346
47 | GCCCGGAA | 0.459
48 | GTAGTGAC | 0.0971
49 | CGGAAGCA | 0.428
50 | AGGAATGC | -0.0575

Row | Sequence | PBM E-score
51 | CTTTCTAC | -0.16
52 | AGCCAGCT | -0.164
53 | CCGGCAGA | 0.229
54 | GACCCGCA | 0.0817
55 | AGCAAAAG | -0.336
56 | TACGGACA | 0.225
57 | ACAAGCAT | -0.0569
58 | ACCGGGAC | 0.318
59 | ACACTAGT | -0.167
60 | CCGTCGGC | 0.285
61 | CTTCGGTA | -0.0957
62 | AACCGGAG | 0.326
63 | CATTCCAG | -0.131
64 | GCGGATTA | 0.204
65 | ACGGACGA | 0.304
66 | CTGTCGCC | 0.0223
67 | CAATAAGA | -0.172
68 | TCCACGGA | 0.477
69 | GGCAGAAC | 0.123
70 | CTAACGGA | 0.389
71 | ATTCCCTA | 0.0152
72 | TTCGGAAA | 0.391
73 | AATCCCGA | 0.358
74 | GGGCCCCA | 0.092
75 | GCCCGGTA | 0.102

Row | Sequence | PBM E-score
76 | AGCTCGGA | 0.316
77 | CATTCCGA | 0.421
78 | CCGAAAGC | 0.136
79 | ATGTCCGC | 0.223
80 | GCCTGCCC | -0.0411
81 | AGAAAGTG | -0.177
82 | CTCTATGC | -0.0609
83 | AGGAACGA | -0.1
84 | ACAATGCT | -0.171
85 | AGAGAAGG | -0.0862
86 | CCTTGGCG | -0.0565
87 | ACCGGAGG | 0.281
88 | AACACGGG | 0.116
89 | AGTTCCGA | 0.456
90 | AAGTGCTC | -0.107
91 | GGACAACC | 0.0553
92 | ATTACGGC | 0.0318
93 | CTAGCAAA | -0.187
94 | AAGATGAC | -0.202
95 | TACACGTA | -0.168
96 | CCCCGGGG | 0.412
97 | GAGCGAAA | 0.146
98 | ACGTACGA | -0.133
99 | CATTCCTC | 0.0812
100 | CGGAGCAA | 0.338

Row | Sequence | PBM E-score
101 | AGATCCCT | -0.142
102 | GTCCGTAA | 0.191
103 | CCCATCCA | 0.00501
104 | AGGAATCC | 0.0872
105 | CGACCTCC | 0.208
106 | GGTTCCAA | 0.273
107 | ACGGATCA | 0.366
108 | CGTGCTTA | 0.0586
109 | CGGGGGCC | 0.142
110 | GGGAAGAC | -0.0964
111 | CTCGGAGC | 0.276
112 | CGGGAAAG | 0.281
113 | CATTCCCG | 0.274
114 | ATTGGCGA | -0.2
115 | CGTGTTCC | 0.383
116 | ATGACCCA | -0.0734
117 | GGGGGAAA | 0.138
118 | GGTTCTGA | -0.109
119 | ATCACGGC | 0.218
120 | AGGAACTC | 0.0544
121 | TGACGAAA | -0.112
122 | CAACCCGG | 0.293
123 | TCGTACGA | -0.293
124 | AAGAGCAA | -0.123
125 | GATCCATC | 0.232

Row | Sequence | PBM E-score
126 | CCGAAGCC | 0.245
127 | AATTCGGC | 0.173
128 | CGCCGGCA | 0.339
129 | AGACTACT | -0.173
130 | GCGCGGAA | 0.464
131 | AGATTGTC | 0.0868
132 | AGATCCGA | 0.169
133 | CGGTACCC | -0.0572
134 | CGCCGGGC | 0.308
135 | AGCCGCGC | 0.236
136 | CCGGGGCC | 0.367
137 | TATTCGCA | -0.0986
138 | TACCGGCA | 0.214
139 | AAACGGTA | 0.172
140 | AGGTCCGA | 0.305
141 | GCTTTCAC | -0.107
142 | CCCCGGAC | 0.33
143 | ATCCTATC | 0.0308
144 | CGCGAGGA | 0.135
145 | AGGAAACA | -0.0166
146 | CCGGCAGC | 0.362
147 | GATTTCCC | 0.143
148 | AATCCGGG | 0.354
149 | ACGGTAGT | -0.00668
150 | AGGGAAGA | -0.238

Row | Sequence | PBM E-score
151 | CGAGAGCG | 0.0432
152 | ACCCCGGA | 0.352
153 | GCTAGAGC | -0.272
154 | GATCCAAA | 0.064
155 | CCCAAGAA | -0.0373
156 | CTTCCGAA | 0.385
157 | AATCCCGC | 0.333
158 | ACGGCACC | -0.0873
159 | AACCGCTG | -0.114
160 | AATTAGCA | 0.103
161 | CTCGGATA | 0.273
162 | GGAACTAA | 0.296
163 | ATCCCAAA | 0.0137
164 | ACTCCGCA | 0.154
165 | CATCGGAC | 0.143
166 | TCCGCGCA | 0.397
167 | GGGTTGAC | 0.0502
168 | CAGCGCAG | -0.00798
169 | CGCGGTGC | 0.172
170 | AGCCCGGC | 0.264
171 | GCCCGGGC | 0.427
172 | GGTCGGAA | 0.4
